# According to PubChem BioAssay (NCATS):
# Records with an inconclusive call do not appear. Unmarked numbers belong to inactive results. Active and inactive are the calls of the source. Calls come from the whole dose curve; as a rule, active = well fitted inhibition curve with a large enough effect; inconclusive = small, poorly fitted or top-dose-only effect; inactive = flat fitted curve, though single readings scatter.
# Assay: BET inhibitor-based combinations targeting novel dependencies in MECOM-rearranged (r) AML: AML-194 cell line (AID 2202237; note: nearly all actives have a fitted effect of over 40% in size;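 for viability (% of control): plate controls were vehicle wells for no effect and wells without cells for full effect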)
# Conditions: AML-194 (MECOM-r AML) viability, CellTiter-Glo, 48 h; series mostly up to 46 µM; viability (% of control): at the top concentration
# Summary of the method: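 Cells were plated at 500 per well and exposed to an 11-point dose series of each drug for 48 hr. Viability was measured by CellTiter-Glo luminescence, normalized to DMSO and empty-well controls, and summarized as AUC and per-cell-line Z-AUC.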
# Potency is the fitted concentration of half-maximal effect.
Compound,viability (% of control),Potency
CC(C)(C)OC(=O)CN(Cc1ccc(Cl)cc1)Cc1ccc([N+](=O)[O-])s1,87.4%,–
COc1cccc([C@@H](C)NCCCc2ccccc2Cl)c1,–,23.5 µM (active)
COc1cc2c(cc1Cc1cccc(Cl)c1F)c(=O)c(C(=O)O)cn2[C@H](CO)C(C)C,–,8.33 µM (active)
O=C(O)c1cn(C2CC2)c2cc(N3CCNCC3)c(F)cc2c1=O,113% [at 8.46 µM],–
O=[N+]([O-])c1cncn1CCN1CCOCC1,108%,–
O=C1CCc2ccc(OCCCCN3CCN(c4cccc(Cl)c4Cl)CC3)cc2N1,–,26.3 µM (active)
CC(C)(C)c1cnc(CSc2cnc(NC(=O)C3CCNCC3)s2)o1,–,0.742 µM (active)
COc1ccc(C=Cc2cc(OC)c(OC)c(OC)c2)cc1NC(=O)[C@H](N)CO,–,0.296 µM (active)
CNC(=O)c1cc(COc2nnc(Nc3ccc(Cl)cc3)c3ccoc23)ccn1,98.2%,–
CCOC(=O)N1c2ccc(C(F)(F)F)cc2[C@@H](N(Cc2cc(C(F)(F)F)cc(C(F)(F)F)c2)C(=O)OC)C[C@H]1CC,111%,–
C[C@]12CCC(=O)C=C1[C@@H]1C[C@@H]1[C@H]1[C@@H]3[C@@H]4C[C@@H]4[C@@]4(CCC(=O)O4)[C@@]3(C)CC[C@@H]12,98.6%,–
C[C@]1(c2nc3c(C(N)=O)cccc3[nH]2)CCCN1,94.7%,–
CN1C(=O)C[C@H](C(=O)N[C@@H](Cc2cnc[nH]2)C(=O)N2CCC[C@@H]2C(N)=O)NC1=O,101%,–
CCOc1ccccc1N=Nc1c(C)[nH]n(-c2nc(-c3ccccc3)cs2)c1=O,104%,–
Nc1nc(=O)n([C@H]2C[C@H](O)[C@@H](CO)O2)cc1F,–,0.742 µM (active)
CC(C)c1ccccc1Cc1cc(C(=O)Nc2ccc(S(=O)(=O)c3ccccc3C(C)(C)C)cc2)c(O)c(O)c1O,–,10.5 µM (active)
O=C1c2cccc(O)c2C(=O)c2c(O)cc(CO)cc21,110%,–
C[C@H](NC(=O)[C@@H](O)c1cc(F)cc(F)c1)C(=O)N[C@@H]1C(=O)N(C)c2ccccc2-c2ccccc21,96.5%,–
O=C(Nc1ccccc1Br)N[C@@H]1CCN(c2ccc(C(F)(F)F)cn2)C1,107%,–
CC(C)Cn1cnc2c(N)nc3ccccc3c21,106% [at 15.6 µM],–
COc1cccc2c1CCCC2CCCN1CCN(C2CCCCC2)CC1 (stereo unspecified),85.4%,–
